# In the supplement of paper PMC4466140:
# Legend:
# Test in all cases: SPOT peptide array binding signal intensity (averaged, normalized) (arbitrary units (background-subtracted, floor 0; scale differs between SH3 domains)); higher = stronger binding of the SH3 domain to the peptide
# CaNbp2 = molecular target: CaNbp2
# Procedure: (§1)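 GST-tagged SH3 domains from S. cerevisiae (Sc), A. gossypii (Ag), C. albicans (Ca) and S. pombe (Sp) were incubated at 10 ug/ml overnight at 4 C on cellulose SPOT membranes carrying 292 synthetic 15-mer peptides mined from the S. cerevisiae proteome (cysteines replaced by serines). Binding was detected with anti-GST antibody, HRP secondary and chemiluminescence, quantified with Genespotter, and reported as normalized spot intensities averaged over biological replicates.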
# CaRvs167 = molecular target: CaRvs167
# Procedure: as §1
# CaRvs167-3 = molecular target: CaRvs167-3
# Procedure: as §1
# CaSho1 = molecular target: CaSho1
# Procedure: as §1
# CaSla1-D1-D2 = molecular target: CaSla1-D1-D2
# Procedure: as §1
# CaSla1-D3 = molecular target: CaSla1-D3
# Procedure: as §1
# ScAbp1 = molecular target: ScAbp1
# Procedure: as §1
# ScBbc1 = molecular target: ScBbc1
# Procedure: as §1
# ScBem1-D1 = molecular target: ScBem1-D1
# Procedure: as §1
# ScBzz1-D1 = molecular target: ScBzz1-D1
# Procedure: as §1
# ScBzz1-D2 = molecular target: ScBzz1-D2
# Procedure: as §1
# ScCyk3 = molecular target: ScCyk3
# Procedure: as §1
# ScFus1 = molecular target: ScFus1
# Procedure: as §1
# ScHof1 = molecular target: ScHof1
# Procedure: as §1
# ScHse1 = molecular target: ScHse1
# Procedure: as §1
# ScLsb1 = molecular target: ScLsb1
# Procedure: as §1
# ScLsb2 = molecular target: ScLsb2
# Procedure: as §1
# ScLsb3 = molecular target: ScLsb3
# Procedure: as §1
# ScLsb4 = molecular target: ScLsb4
# Procedure: as §1
# ScMyo3 = molecular target: ScMyo3
# Procedure: as §1
# ScMyo5 = molecular target: ScMyo5
# Procedure: as §1
# ScNbp2 = molecular target: ScNbp2
# Procedure: as §1
# ScPex13 = molecular target: ScPex13
# Procedure: as §1
# ScRvs167 = molecular target: ScRvs167
# Procedure: as §1
# ScSho1 = molecular target: ScSho1
# Procedure: as §1
# ScSla1-D1-D2 = molecular target: ScSla1-D1-D2
# Procedure: as §1
# ScSla1-D3 = molecular target: ScSla1-D3
# Procedure: as §1
# SpAbp1-D1 = molecular target: SpAbp1-D1
# Procedure: as §1
# SpBbc1 = molecular target: SpBbc1
# Procedure: as §1
# SpBzz1-D1 = molecular target: SpBzz1-D1
# Procedure: as §1
# SpBzz1-D2 = molecular target: SpBzz1-D2
# Procedure: as §1
# SpCyk3 = molecular target: SpCyk3
# Procedure: as §1
# SpHof1 = molecular target: SpHof1
# Procedure: as §1
# SpHof1-2 = molecular target: SpHof1-2
# Procedure: as §1
# SpHof1-3 = molecular target: SpHof1-3
# Procedure: as §1
# SpHse1 = molecular target: SpHse1
# Procedure: as §1
# SpLsb1 = molecular target: SpLsb1
# Procedure: as §1
# SpLsb4 = molecular target: SpLsb4
# Procedure: as §1
# SpMyo1 = molecular target: SpMyo1
# Procedure: as §1
# SpNbp2 = molecular target: SpNbp2
# Procedure: as §1
# SpPex13 = molecular target: SpPex13
# Procedure: as §1
# SpRvs167 = molecular target: SpRvs167
# Procedure: as §1
# SpSla1-D1-D2 = molecular target: SpSla1-D1-D2
# Procedure: as §1
# SpSla1-D3 = molecular target: SpSla1-D3
# Procedure: as §1
# AgAbp1 = molecular target: AgAbp1
# Procedure: as §1
# AgBbc1 = molecular target: AgBbc1
# Procedure: as §1
# AgBem1-D1 = molecular target: AgBem1-D1
# Procedure: as §1
# AgBzz1-D1 = molecular target: AgBzz1-D1
# Procedure: as §1
# AgBzz1-D2 = molecular target: AgBzz1-D2
# Procedure: as §1
# AgCyk3 = molecular target: AgCyk3
# Procedure: as §1
# AgFus1 = molecular target: AgFus1
# Procedure: as §1
# AgHof1 = molecular target: AgHof1
# Procedure: as §1
# AgHse1 = molecular target: AgHse1
# Procedure: as §1
# AgLsb1 = molecular target: AgLsb1
# Procedure: as §1
# AgLsb4 = molecular target: AgLsb4
# Procedure: as §1
# AgMyo5 = molecular target: AgMyo5
# Procedure: as §1
# AgNbp2 = molecular target: AgNbp2
# Procedure: as §1
# AgRvs167 = molecular target: AgRvs167
# Procedure: as §1
# AgSho1 = molecular target: AgSho1
# Procedure: as §1
# AgSla1-D1-D2 = molecular target: AgSla1-D1-D2
# Procedure: as §1
# AgSla1-D3 = molecular target: AgSla1-D3
# Procedure: as §1
# CaAbp1-D1 = molecular target: CaAbp1-D1
# Procedure: as §1
# CaAbp1-D2 = molecular target: CaAbp1-D2
# Procedure: as §1
# CaBbc1 = molecular target: CaBbc1
# Procedure: as §1
# CaBem1-D1 = molecular target: CaBem1-D1
# Procedure: as §1
# CaBzz1-D1 = molecular target: CaBzz1-D1
# Procedure: as §1
# CaBzz1-D2 = molecular target: CaBzz1-D2
# Procedure: as §1
# CaCyk3 = molecular target: CaCyk3
# Procedure: as §1
# CaFus1 = molecular target: CaFus1
# Procedure: as §1
# CaHof1 = molecular target: CaHof1
# Procedure: as §1
# CaHse1 = molecular target: CaHse1
# Procedure: as §1
# CaLsb1 = molecular target: CaLsb1
# Procedure: as §1
# CaLsb4 = molecular target: CaLsb4
# Procedure: as §1
# CaMyo5 = molecular target: CaMyo5
# Procedure: as §1
binder,measurement,setting,value
NLKKRPPTAPQRKIS,SPOT peptide array binding signal intensity,CaNbp2,764
same,SPOT peptide array binding signal intensity,CaRvs167,32
same,SPOT peptide array binding signal intensity,CaRvs167-3,67.8
same,SPOT peptide array binding signal intensity,CaSho1,170
same,SPOT peptide array binding signal intensity,CaSla1-D1-D2,1470
same,SPOT peptide array binding signal intensity,CaSla1-D3,6.5
same,SPOT peptide array binding signal intensity,ScAbp1,2890
same,SPOT peptide array binding signal intensity,ScBbc1,56.8
same,SPOT peptide array binding signal intensity,ScBem1-D1,8
same,SPOT peptide array binding signal intensity,ScBzz1-D1,258
same,SPOT peptide array binding signal intensity,ScBzz1-D2,34
same,SPOT peptide array binding signal intensity,ScCyk3,13
same,SPOT peptide array binding signal intensity,ScFus1,80
same,SPOT peptide array binding signal intensity,ScHof1,2.75
same,SPOT peptide array binding signal intensity,ScHse1,1640
same,SPOT peptide array binding signal intensity,ScLsb1,32.5
same,SPOT peptide array binding signal intensity,ScLsb2,3.5
same,SPOT peptide array binding signal intensity,ScLsb3,2500
same,SPOT peptide array binding signal intensity,ScLsb4,100
same,SPOT peptide array binding signal intensity,ScMyo3,9.5
same,SPOT peptide array binding signal intensity,ScMyo5,6.5
same,SPOT peptide array binding signal intensity,ScNbp2,578
same,SPOT peptide array binding signal intensity,ScPex13,1.75
same,SPOT peptide array binding signal intensity,ScRvs167,708
same,SPOT peptide array binding signal intensity,ScSho1,367
same,SPOT peptide array binding signal intensity,ScSla1-D1-D2,1690
same,SPOT peptide array binding signal intensity,ScSla1-D3,8.25
same,SPOT peptide array binding signal intensity,SpAbp1-D1,2030
same,SPOT peptide array binding signal intensity,SpBbc1,11
same,SPOT peptide array binding signal intensity,SpBzz1-D1,641
same,SPOT peptide array binding signal intensity,SpBzz1-D2,8.5
same,SPOT peptide array binding signal intensity,SpCyk3,≤ 0
same,SPOT peptide array binding signal intensity,SpHof1,192
same,SPOT peptide array binding signal intensity,SpHof1-2,12.8
same,SPOT peptide array binding signal intensity,SpHof1-3,77.2
same,SPOT peptide array binding signal intensity,SpHse1,1160
same,SPOT peptide array binding signal intensity,SpLsb1,9
same,SPOT peptide array binding signal intensity,SpLsb4,2350
same,SPOT peptide array binding signal intensity,SpMyo1,10.2
same,SPOT peptide array binding signal intensity,SpNbp2,303
same,SPOT peptide array binding signal intensity,SpPex13,6
same,SPOT peptide array binding signal intensity,SpRvs167,539
same,SPOT peptide array binding signal intensity,SpSla1-D1-D2,13
same,SPOT peptide array binding signal intensity,SpSla1-D3,6
RRTRLRPPTPLSQLL,SPOT peptide array binding signal intensity,AgAbp1,31.5
same,SPOT peptide array binding signal intensity,AgBbc1,145
same,SPOT peptide array binding signal intensity,AgBem1-D1,113
same,SPOT peptide array binding signal intensity,AgBzz1-D1,80.8
same,SPOT peptide array binding signal intensity,AgBzz1-D2,45.5
same,SPOT peptide array binding signal intensity,AgCyk3,1.5
same,SPOT peptide array binding signal intensity,AgFus1,1120
same,SPOT peptide array binding signal intensity,AgHof1,123
same,SPOT peptide array binding signal intensity,AgHse1,866
same,SPOT peptide array binding signal intensity,AgLsb1,154
same,SPOT peptide array binding signal intensity,AgLsb4,100
same,SPOT peptide array binding signal intensity,AgMyo5,1.75
same,SPOT peptide array binding signal intensity,AgNbp2,204
same,SPOT peptide array binding signal intensity,AgRvs167,15.2
same,SPOT peptide array binding signal intensity,AgSho1,64
same,SPOT peptide array binding signal intensity,AgSla1-D1-D2,93
same,SPOT peptide array binding signal intensity,AgSla1-D3,5
same,SPOT peptide array binding signal intensity,CaAbp1-D1,218
same,SPOT peptide array binding signal intensity,CaAbp1-D2,133
same,SPOT peptide array binding signal intensity,CaBbc1,333
same,SPOT peptide array binding signal intensity,CaBem1-D1,192
same,SPOT peptide array binding signal intensity,CaBzz1-D1,233
same,SPOT peptide array binding signal intensity,CaBzz1-D2,76.8
same,SPOT peptide array binding signal intensity,CaCyk3,88.5
same,SPOT peptide array binding signal intensity,CaFus1,1050
same,SPOT peptide array binding signal intensity,CaHof1,7.63e-06
same,SPOT peptide array binding signal intensity,CaHse1,60.6
same,SPOT peptide array binding signal intensity,CaLsb1,0.5
same,SPOT peptide array binding signal intensity,CaLsb4,307
same,SPOT peptide array binding signal intensity,CaMyo5,4
same,SPOT peptide array binding signal intensity,CaNbp2,512
same,SPOT peptide array binding signal intensity,CaRvs167,40.8
same,SPOT peptide array binding signal intensity,CaRvs167-3,16.5
same,SPOT peptide array binding signal intensity,CaSho1,526
same,SPOT peptide array binding signal intensity,CaSla1-D1-D2,574
same,SPOT peptide array binding signal intensity,CaSla1-D3,12.9
same,SPOT peptide array binding signal intensity,ScAbp1,70.5
same,SPOT peptide array binding signal intensity,ScBbc1,61.6
same,SPOT peptide array binding signal intensity,ScBem1-D1,111
same,SPOT peptide array binding signal intensity,ScBzz1-D1,42
same,SPOT peptide array binding signal intensity,ScBzz1-D2,26.2
same,SPOT peptide array binding signal intensity,ScCyk3,83.8
same,SPOT peptide array binding signal intensity,ScFus1,722
same,SPOT peptide array binding signal intensity,ScHof1,4.5
same,SPOT peptide array binding signal intensity,ScHse1,1120
same,SPOT peptide array binding signal intensity,ScLsb1,63
same,SPOT peptide array binding signal intensity,ScLsb2,5.5
same,SPOT peptide array binding signal intensity,ScLsb3,1130
same,SPOT peptide array binding signal intensity,ScLsb4,37.8
same,SPOT peptide array binding signal intensity,ScMyo3,≤ 0
same,SPOT peptide array binding signal intensity,ScMyo5,4.12
same,SPOT peptide array binding signal intensity,ScNbp2,727
same,SPOT peptide array binding signal intensity,ScPex13,16.2
same,SPOT peptide array binding signal intensity,ScRvs167,148
same,SPOT peptide array binding signal intensity,ScSho1,1180
same,SPOT peptide array binding signal intensity,ScSla1-D1-D2,2070
same,SPOT peptide array binding signal intensity,ScSla1-D3,3.38
same,SPOT peptide array binding signal intensity,SpAbp1-D1,20.5
same,SPOT peptide array binding signal intensity,SpBbc1,14.8
same,SPOT peptide array binding signal intensity,SpBzz1-D1,486
